Assay results published in PubChem BioAssay (NCATS).
Inconclusive results are not listed. Active and inactive are the calls of the source. The call rests on the fitted dose curve; in most records, active means well fitted inhibition curve with a large enough effect; inconclusive means small, poorly fitted or top-dose-only effect; inactive means flat fitted curve, though single readings scatter.

Tests used:
Assay in all cases: qHTS profiling for inhibitors of Plasmodium falciparum proliferation (AID 504749); further: nearly all actives have a fitted effect of over 60% in size
Settings in all cases: P. falciparum in erythrocytes, SYBR Green DNA, 72 h; series mostly up to 28.7 µM
AA1029 = tested on: AA1029
Summary of the method: (§1)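 SYBR Green fluorescence of parasite DNA, read after lysis and overnight dark incubation, measured growth over 72 h in erythrocyte culture at 0.3% parasitemia and 2.5% hematocrit. Data normalised to DMSO and 0.29 uM artemisinin, with plate-drift correction.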

AS120 = tested on: AS120
Summary of the method: as §1

ATS189 = tested on: ATS189
Summary of the method: as §1

ATS95 = tested on: ATS95
Summary of the method: as §1

C2A = tested on: C2A
Summary of the method: as §1

CP185 = tested on: CP185
Summary of the method: as §1

CP191 = tested on: CP191
Summary of the method: as §1

CP192 = tested on: CP192
Summary of the method: as §1

CP194 = tested on: CP194
Summary of the method: as §1

CP201 = tested on: CP201
Summary of the method: as §1

CP203 = tested on: CP203
Summary of the method: as §1

CP211 = tested on: CP211
Summary of the method: as §1

CP215 = tested on: CP215
Summary of the method: as §1

CP217 = tested on: CP217
Summary of the method: as §1

CP237 = tested on: CP237
Summary of the method: as §1

CP238 = tested on: CP238
Summary of the method: as §1

CP247 = tested on: CP247
Summary of the method: as §1

CP250 = tested on: CP250
Summary of the method: as §1

CP252 = tested on: CP252
Summary of the method: as §1

CP256 = tested on: CP256
Summary of the method: as §1

Measured: Potency

NC(=S)NS(=O)(=O)c1ccc(N)cc1
inactive: all assays above

CC(=O)[C@H]1CC[C@H]2[C@@H]3C=CC4=CC(=O)CC[C@@]4(C)[C@H]3CC[C@]12C
inactive: all assays above

O=C(O)c1ccc(OCCn2ccnc2)cc1
inactive: all assays above

CN1c2c(nc(N)[nH]c2=O)NCC1CNc1ccc(C(=O)NC(CCC(=O)O)C(=O)O)cc1 (centres undefined)
inactive: all assays above

NCC[C@H](O)C(=O)N[C@@H]1C[C@H](N)[C@@H](O[C@H]2O[C@H](CN)[C@@H](O)[C@H](O)[C@H]2O)[C@H](O)[C@H]1O[C@H]1O[C@H](CO)[C@@H](O)[C@H](N)[C@H]1O
inactive: all assays above

C[C@H]1O[C@@H](O[C@H]2[C@@H](O)C[C@H](O[C@H]3[C@@H](O)C[C@H](O[C@H]4CC[C@@]5(C)[C@H](CC[C@@H]6[C@@H]5C[C@@H](O)[C@]5(C)[C@@H](C7=CC(=O)OC7)CC[C@]65O)C4)O[C@@H]3C)O[C@@H]2C)C[C@H](O)[C@@H]1O
inactive: all assays above

O=C1[O][Bi][O]c2ccccc21
inactive: all assays above

CC(C)CCC[C@@H](C)[C@H]1CC[C@H]2[C@@H]3CC=C4C[C@@H](O)CC[C@]4(C)[C@H]3CC[C@]12C
inactive: all assays above

CC/C=C\C/C=C\C/C=C\C/C=C\C/C=C\C/C=C\CCC(=O)O
inactive: all assays above

CCCCC[C@H](O)/C=C/[C@H]1[C@H](O)CC(=O)[C@@H]1C/C=C\CCCC(=O)O
inactive: all assays above

O=C1N=C2SCCN2C(=O)C1Cc1ccc(Cl)cc1 (centres undefined)
inactive: all assays above

CC1(C)S[C@@H]2[C@H](NC(=O)C3(N)CCCCC3)C(=O)N2[C@H]1C(=O)O
inactive: all assays above

CC(=O)Nc1ccc(OC(=O)c2ccccc2O)cc1
inactive: all assays above

CC1=CCC2CC1C2(C)C (centres undefined)
inactive: all assays above

CS(=O)(=O)OCC(O)C(O)COS(C)(=O)=O (centres undefined)
inactive: all assays above

CC1(O)CCC(C(C)(C)O)CC1 (centres undefined)
inactive: all assays above

Cc1cc(-c2ccc(N=Nc3ccc4c(S(=O)(=O)O)cc(S(=O)(=O)O)c(N)c4c3O)c(C)c2)ccc1N=Nc1ccc2c(S(=O)(=O)O)cc(S(=O)(=O)O)c(N)c2c1O
inactive: all assays above

CCCCCCCCCCCCCCCCCC(=O)OCC(C)O (centres undefined)
inactive: all assays above

CC(C)CCCC(C)NC(C)C (centres undefined)
inactive: all assays above

NC(=O)[C@H]1O[C@@H](O)[C@H](O)[C@@H](O)[C@@H]1O
inactive: all assays above

CC1C(=O)CC2C3(C)CCC2(C(C)C(=O)O)C(=O)C13 (centres undefined)
inactive: all assays above

CCN(CC)C(=S)S
inactive: all assays above

NC(=O)Oc1ccc(Cc2ccccc2)cc1
inactive: all assays above

Cc1cccc(C)c1NC(=O)C1CCCCN1C (centres undefined)
inactive: all assays above

CC1CCCCN1CCCOC(=O)c1ccccc1 (centres undefined)
inactive: all assays above

CC(CCc1ccc(O)cc1)NCC(O)c1ccc(O)cc1 (centres undefined)
inactive: all assays above

O[C@@H]([C@H](O)[C@H](O)CBr)[C@H](O)CBr
not listed: CP256
inactive: all other assays above
